The values that follow come from PMC10726135, “HNF4α isoforms regulate the circadian balance between carbohydrate and lipid metabolism in the liver”.

Over roughly 18,000 sequences, “log2 normalized intensity” has its median near 0.39; the highest 2% begin near 6.6. This excerpt belongs to a sample that is enriched for the highest values.

This test concerns the target T1, HNF4alpha2 (COS-7 nuclear extract) (Homo sapiens, UniProt P41235 1-474).
T1 sequence: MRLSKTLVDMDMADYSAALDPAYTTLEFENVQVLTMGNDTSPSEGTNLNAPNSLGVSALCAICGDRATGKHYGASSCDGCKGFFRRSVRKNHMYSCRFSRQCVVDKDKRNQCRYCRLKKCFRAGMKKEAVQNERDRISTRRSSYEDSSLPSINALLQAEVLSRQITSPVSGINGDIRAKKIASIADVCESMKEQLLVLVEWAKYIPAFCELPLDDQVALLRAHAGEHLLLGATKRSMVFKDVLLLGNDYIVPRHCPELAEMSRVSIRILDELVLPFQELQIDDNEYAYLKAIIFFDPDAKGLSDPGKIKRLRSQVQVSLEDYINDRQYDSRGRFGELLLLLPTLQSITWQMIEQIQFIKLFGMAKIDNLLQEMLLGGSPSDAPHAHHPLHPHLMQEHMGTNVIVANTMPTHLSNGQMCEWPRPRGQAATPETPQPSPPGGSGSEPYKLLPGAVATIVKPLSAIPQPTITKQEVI
Kind of test: protein-binding microarray; COS-7 nuclear extract on double-stranded Agilent 4x180k PBM; binding buffer, salt, pH and temperature not given in the material; high values mean tight binding. To be noted: chain copies: 2; label: 3' end of strand 1 on the slide; dsDNA, one strand shown. In a few lines: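 Nuclear extracts of COS-7 cells transiently transfected with a human HNF4α isoform were applied to a custom Agilent SurePrint G3 4x180k array bearing ~44,000 double-stranded ~60-nt test sequences, each in quadruplicate. The bound protein was imaged on an Agilent G2565CA scanner at 2-µm resolution. Binding signal is the normalized, background-corrected gProcessedSignal from Agilent software.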
Regarding “GCTGGAACTCCTCCGGTCAAGATCAAGTGGGCCTAGGGAGATTAGAGTATCGGTCGA”, the binding signal turned out to be 0.207 log2 normalized intensity. As to “TCATCCGCATCTGAAGATAAGAGAAGTTGCGCCTAGGGAGATTAGAGTATCGGTCGA”, the binding signal was found to be -0.83 log2 normalized intensity. Next, “ATGAACTTTGACCCACCTACATTGATATTCGCCTAGGGAGATTAGAGTATCGGTCGA”: 4.81 log2 normalized intensity; “GAGGCTCAGACCTGACCTTTGGATTCCCAGGCCTAGGGAGATTAGAGTATCGGTCGA”: 6.53 log2 normalized intensity. Next, “GGAGAGCTAGTAAGGAGCTGAGTCATAGTGGCCTAGGGAGATTAGAGTATCGGTCGA”: -0.825 log2 normalized intensity; “TACTGAAAATGACCTTTGTTCCCTGCACTTGCCTAGGGAGATTAGAGTATCGGTCGA”: 7.15 log2 normalized intensity.

Consider “GGGTATGAATTTAACCTTTGCTCTCTGAAAGCCTAGGGAGATTAGAGTATCGGTCGA”, for which the binding signal is 5.68 log2 normalized intensity.

With “TGGTACTATGACCTTTCACCTTTTAGCTTGGCCTAGGGAGATTAGAGTATCGGTCGA”, the binding signal was determined as 5.81 log2 normalized intensity.

Consider “TAAGTCACTGGGCTGATGACCTTTGACTGAGCCTAGGGAGATTAGAGTATCGGTCGA”, for which the binding signal stood at 7.08 log2 normalized intensity. Then “AATCAACCTTTGATCGTTTGCATGCAGGGCGCCTAGGGAGATTAGAGTATCGGTCGA”, with 3.25 log2 normalized intensity; and “GGCTATACAATTCCAGCAAGGATGGGGGCAGCCTAGGGAGATTAGAGTATCGGTCGA”, with -0.832 log2 normalized intensity; and “CTTCAAAGGTCGTGTGCTTATCACATCTATGCCTAGGGAGATTAGAGTATCGGTCGA”, with 1.12 log2 normalized intensity.

For “GCTCTCCGTGGACTTTGCCCCCTACAGTTTGCCTAGGGAGATTAGAGTATCGGTCGA”, the binding signal was 9.73 log2 normalized intensity. Then “CCTGACCTGCCCTTTGTCCCTCCTGCTAGTGCCTAGGGAGATTAGAGTATCGGTCGA”, with 3.3 log2 normalized intensity; and “TCTTCTTCTGGGGACTTCGGTCTTTTTTCTGCCTAGGGAGATTAGAGTATCGGTCGA”, with 2.18 log2 normalized intensity; and “CTCAGGTCAGGGAAGACTGATAAGAAAACTGCCTAGGGAGATTAGAGTATCGGTCGA”, with -0.891 log2 normalized intensity. Then “TCATTGATGAGTGACCTTTGACCTCAGAGAGCCTAGGGAGATTAGAGTATCGGTCGA”, with 9.89 log2 normalized intensity; and “CAGAGAGAAGCCACTGCGACCTTTGCCCTCGCCTAGGGAGATTAGAGTATCGGTCGA”, with 9.89 log2 normalized intensity.

For “GTCTAATTGTGCTGAGAGAGTCCTTGTTTGGCCTAGGGAGATTAGAGTATCGGTCGA”, the binding signal amounted to 1.63 log2 normalized intensity.

With “TTTATCCTTTTTTGAAGGTTAAAGTCCATTGCCTAGGGAGATTAGAGTATCGGTCGA”, the binding signal came out at 7 log2 normalized intensity. Then “CGCTCCCCTCCCCCACCCGCGGTCCGTCCCGCCTAGGGAGATTAGAGTATCGGTCGA”, with 5.86 log2 normalized intensity; and “AGAATATTAGATGATAAGGGTGAAAAGATAGCCTAGGGAGATTAGAGTATCGGTCGA”, with -0.989 log2 normalized intensity; and “AGGTCAAAGTGCAACTACAAGGAGCAGCCTGCCTAGGGAGATTAGAGTATCGGTCGA”, with 3.48 log2 normalized intensity. Then “TCCTTTTGACCACAGTTATCTCCCCAGCTTGCCTAGGGAGATTAGAGTATCGGTCGA”, with 2.47 log2 normalized intensity; and “CACATGCTATTATTTTCCATCAGTGGACTTGCCTAGGGAGATTAGAGTATCGGTCGA”, with 3.5 log2 normalized intensity.

Consider “CTGACCTTTGCCCCCAGCCTCTCACAGTAGGCCTAGGGAGATTAGAGTATCGGTCGA”, for which the binding signal is 6.87 log2 normalized intensity. “GACTGGAAGTTGCCCGAGCTGCCCTTTATCGCCTAGGGAGATTAGAGTATCGGTCGA”: the binding signal was 2.47 log2 normalized intensity.

Regarding “GGAGCCCCCTGGGGGAGGTTTCCTGCTGTCGCCTAGGGAGATTAGAGTATCGGTCGA”, the binding signal worked out at -0.946 log2 normalized intensity. Next, “CGGCTTGCGTCCCCAGGTGAACTCAGTCCTGCCTAGGGAGATTAGAGTATCGGTCGA”: 1.21 log2 normalized intensity; “CTGGACTTTCCTTTGTTGGGAGACTTTTTAGCCTAGGGAGATTAGAGTATCGGTCGA”: 1.63 log2 normalized intensity; “GAGAGTTCCCTTGGAATGCCAGATGACCTTGCCTAGGGAGATTAGAGTATCGGTCGA”: 4.14 log2 normalized intensity. Next, “AGGCCAGCTCATAGGGATCAGATAAGAAGTGCCTAGGGAGATTAGAGTATCGGTCGA”: -0.997 log2 normalized intensity; “CTGCCAAATATTGGGCAATGCTAGGTCTTTGCCTAGGGAGATTAGAGTATCGGTCGA”: -0.788 log2 normalized intensity; “CTCTGCAAACATTTATTTTGTGTGCTAGATGCCTAGGGAGATTAGAGTATCGGTCGA”: 1.54 log2 normalized intensity.

With “AAGACTTCCTGGCCTCTCTGCAAATTTGCCGCCTAGGGAGATTAGAGTATCGGTCGA”, the binding signal is -0.993 log2 normalized intensity. Then “ATATCCTGACTGCTGACCTTTAAGCCTATAGCCTAGGGAGATTAGAGTATCGGTCGA”, with 3.85 log2 normalized intensity. Next, “TTGTATGTCCAAGGGTCACTCGACATTCATGCCTAGGGAGATTAGAGTATCGGTCGA”: 3.02 log2 normalized intensity; “CTGCTTTTATGACCTTTGACTGCAGAAGATGCCTAGGGAGATTAGAGTATCGGTCGA”: 5.27 log2 normalized intensity; “TGTCTCCAGAAATCAACCTTTGATCGTTTGGCCTAGGGAGATTAGAGTATCGGTCGA”: 5.83 log2 normalized intensity. Then “TGGGTTCTTGCCCTTTGGTCTGGAACACAGGCCTAGGGAGATTAGAGTATCGGTCGA”, with 3.31 log2 normalized intensity; and “CAGGACTGCGTAACTTACAGTGCACTTTGAGCCTAGGGAGATTAGAGTATCGGTCGA”, with 4.9 log2 normalized intensity; and “AAAGGCTGTCACACTTGCCCTTTGCCCTCAGCCTAGGGAGATTAGAGTATCGGTCGA”, with 8.34 log2 normalized intensity. As for “TCTTCCTTTCTATCAGCTCTCCGTGGACTTGCCTAGGGAGATTAGAGTATCGGTCGA”, the binding signal was determined as 3.08 log2 normalized intensity. Turning to “AAAGTCCATATTCTTTGTTTGGATGCCAAAGCCTAGGGAGATTAGAGTATCGGTCGA”, the binding signal turned out to be 1.58 log2 normalized intensity. As to “TGATCCATTCTACCCCTGTGGTTGACCTTTGCCTAGGGAGATTAGAGTATCGGTCGA”, the binding signal stood at 7.8 log2 normalized intensity. Then “AATTGACCTTTGATCACTCATGGGCAAGATGCCTAGGGAGATTAGAGTATCGGTCGA”, with 5.65 log2 normalized intensity. Then “TGCCCTGGACATATTTGTCTTCCTATCTCCGCCTAGGGAGATTAGAGTATCGGTCGA”, with 0.887 log2 normalized intensity; and “CCCAGATATCTCTGGTAAACAGCTGACAATGCCTAGGGAGATTAGAGTATCGGTCGA”, with -0.967 log2 normalized intensity.

Regarding “TTACTGGACTTGATCCATTCTACCCCTGTGGCCTAGGGAGATTAGAGTATCGGTCGA”, the binding signal was determined as 2.73 log2 normalized intensity. Then “GCCCCTGGCTGGGCCCTGACCTCAAGTGACGCCTAGGGAGATTAGAGTATCGGTCGA”, with 1.91 log2 normalized intensity.

Take “AGGCCAAACAAAAATATGGACTTTGGAATTGCCTAGGGAGATTAGAGTATCGGTCGA”: the binding signal is 7.99 log2 normalized intensity. Regarding “ACCAGACTACCTCTTTAGGCTGGACTCTGAGCCTAGGGAGATTAGAGTATCGGTCGA”, the binding signal was found to be 3.96 log2 normalized intensity. Next, “CTGCTTTTGGAATTTGACCTCATTTGCTCCGCCTAGGGAGATTAGAGTATCGGTCGA”: 5.7 log2 normalized intensity.

As to “CCGCAGTGGGAGAGCAAGGGTCAAGGGTCAGCCTAGGGAGATTAGAGTATCGGTCGA”, the binding signal came out at 6.65 log2 normalized intensity.
